JMJD2A Tudor inh: inhibitors of human JMJD2A Tudor domain | 4.4% of 390,000 active | O75164 | AlphaScreen JMJD2A-Tudor / H3K4me3 peptide binding | Potency, µM (titrated, usually from 114 µM), without a hit: at the highest dose activity change, negative = inhibition, usual class: inhibitors; also: potency is read from the fitted curve at half-maximal effect; % is scaled to controls: 0 for no effect and ±100 for the full control effect; nearly all actives have a fitted effect of over 50% in size
PI5P4Ka inh: blocks human PI5P4K alpha kinase activity; P48426; PI5P4Kalpha enzyme, ADP-Glo luminescence, 60 min; stronger effect = lower value; max response, %; 1.2% of 330,000 active; active = max response of -50% or lower; inconclusive = between -30% and -50%; inactive = -30% or higher; also: value at the top dose of about 77 µM; % is scaled to controls: 0 for no effect and ±100 for the full control effect
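Single end-point luminescence (ADP-Glo) quantified ADP from PI5P4Kalpha turnover; ATP 5 microM final, 1 h at RT, 0.1% CHAPS and 0.28 mM EGTA in HEPES pH 7.4.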
JMJD2E inh: inhibitors of human JMJD2E histone demethylase; JMJD2E catalytic domain, FDH-coupled NADH fluorescence (FDH is formaldehyde dehydrogenase); Potency, µM (series often up to 57.1 µM), for inactives: at the top dose activity change, negative = inhibition, hits mostly inhibitors; 1.6% of 230,000 active; active = well fitted inhibition curve with a large enough effect, not every such curve was filed as active; inconclusive = small, poorly fitted or top-dose-only effect, or another doubt; inactive = no such curve, though single readings can be large or run the other way;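 also: potency is read from the fitted curve at half-maximal effect; 0% = wells with enzyme and -100% = buffer wells without enzyme; nearly all actives have a fitted effect of over 50% in size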
L3MBTL1 block: L3MBTL1 (human) inhibition. Q9Y468. AlphaScreen L3MBTL1–H3K9me1 peptide binding. Potency, µM (titrated, usually from 57.1 µM), for inactives: at the top dose activity, negative = inhibition, usual class: inhibitors. 0.66% of 230,000 active; also: potency is read from the fitted curve at half-maximal effect; % is scaled to controls: 0 for no effect and ±100 for the full control effect; nearly all actives have a fitted effect of over 60% in size
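L3MBTL1 (50 nM) pre-complexed 30 min with biotinylated H3(1-15)K9me1 peptide (75 nM), then compounds added for 30 min at room temperature; AlphaScreen streptavidin donor/nickel chelate acceptor beads (10 ug/mL final) read after 30 min dark incubation.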
HP1b chromo inh: inhibitors of HP1-beta chromodomain binding to methylated histone tails; AlphaScreen HP1-beta / biotin-H3K9me3 peptide binding; Potency, µM (top dose mostly 114 µM), for inactives: at the top dose activity change, negative = inhibition, actives largely listed as inhibitors; AID 540317; 0.56% of 390,000 active; P83916; also: potency is read from the fitted curve at half-maximal effect; nearly all actives have a fitted effect of over 70% in size
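AlphaScreen: HP1-beta (50 nM) preformed 30 min with biotin-H3(1-18)K9me3 peptide (50 nM) in PBS pH 7.4, 0.01% Tween-20. Compound added for 30 min at RT, then streptavidin donor/nickel chelate acceptor beads (10 ug/mL) for 30 min.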
BAZ2B block: blocks human BAZ2B | Potency, µM (top dose mostly 114 µM), inactives show at the top dose activity change, negative = inhibition, usual class: inhibitors | 4.4% of 360,000 active | AlphaScreen BAZ2B-H3K14Ac peptide displacement | Q9UIF8 | AID 504333; also: potency is read from the fitted curve at half-maximal effect; % is scaled to controls: 0 for no effect and ±100 for the full control effect; nearly all actives have a fitted effect of over 60% in size
Target sequence (Q9UIF8 whole entry, looked up): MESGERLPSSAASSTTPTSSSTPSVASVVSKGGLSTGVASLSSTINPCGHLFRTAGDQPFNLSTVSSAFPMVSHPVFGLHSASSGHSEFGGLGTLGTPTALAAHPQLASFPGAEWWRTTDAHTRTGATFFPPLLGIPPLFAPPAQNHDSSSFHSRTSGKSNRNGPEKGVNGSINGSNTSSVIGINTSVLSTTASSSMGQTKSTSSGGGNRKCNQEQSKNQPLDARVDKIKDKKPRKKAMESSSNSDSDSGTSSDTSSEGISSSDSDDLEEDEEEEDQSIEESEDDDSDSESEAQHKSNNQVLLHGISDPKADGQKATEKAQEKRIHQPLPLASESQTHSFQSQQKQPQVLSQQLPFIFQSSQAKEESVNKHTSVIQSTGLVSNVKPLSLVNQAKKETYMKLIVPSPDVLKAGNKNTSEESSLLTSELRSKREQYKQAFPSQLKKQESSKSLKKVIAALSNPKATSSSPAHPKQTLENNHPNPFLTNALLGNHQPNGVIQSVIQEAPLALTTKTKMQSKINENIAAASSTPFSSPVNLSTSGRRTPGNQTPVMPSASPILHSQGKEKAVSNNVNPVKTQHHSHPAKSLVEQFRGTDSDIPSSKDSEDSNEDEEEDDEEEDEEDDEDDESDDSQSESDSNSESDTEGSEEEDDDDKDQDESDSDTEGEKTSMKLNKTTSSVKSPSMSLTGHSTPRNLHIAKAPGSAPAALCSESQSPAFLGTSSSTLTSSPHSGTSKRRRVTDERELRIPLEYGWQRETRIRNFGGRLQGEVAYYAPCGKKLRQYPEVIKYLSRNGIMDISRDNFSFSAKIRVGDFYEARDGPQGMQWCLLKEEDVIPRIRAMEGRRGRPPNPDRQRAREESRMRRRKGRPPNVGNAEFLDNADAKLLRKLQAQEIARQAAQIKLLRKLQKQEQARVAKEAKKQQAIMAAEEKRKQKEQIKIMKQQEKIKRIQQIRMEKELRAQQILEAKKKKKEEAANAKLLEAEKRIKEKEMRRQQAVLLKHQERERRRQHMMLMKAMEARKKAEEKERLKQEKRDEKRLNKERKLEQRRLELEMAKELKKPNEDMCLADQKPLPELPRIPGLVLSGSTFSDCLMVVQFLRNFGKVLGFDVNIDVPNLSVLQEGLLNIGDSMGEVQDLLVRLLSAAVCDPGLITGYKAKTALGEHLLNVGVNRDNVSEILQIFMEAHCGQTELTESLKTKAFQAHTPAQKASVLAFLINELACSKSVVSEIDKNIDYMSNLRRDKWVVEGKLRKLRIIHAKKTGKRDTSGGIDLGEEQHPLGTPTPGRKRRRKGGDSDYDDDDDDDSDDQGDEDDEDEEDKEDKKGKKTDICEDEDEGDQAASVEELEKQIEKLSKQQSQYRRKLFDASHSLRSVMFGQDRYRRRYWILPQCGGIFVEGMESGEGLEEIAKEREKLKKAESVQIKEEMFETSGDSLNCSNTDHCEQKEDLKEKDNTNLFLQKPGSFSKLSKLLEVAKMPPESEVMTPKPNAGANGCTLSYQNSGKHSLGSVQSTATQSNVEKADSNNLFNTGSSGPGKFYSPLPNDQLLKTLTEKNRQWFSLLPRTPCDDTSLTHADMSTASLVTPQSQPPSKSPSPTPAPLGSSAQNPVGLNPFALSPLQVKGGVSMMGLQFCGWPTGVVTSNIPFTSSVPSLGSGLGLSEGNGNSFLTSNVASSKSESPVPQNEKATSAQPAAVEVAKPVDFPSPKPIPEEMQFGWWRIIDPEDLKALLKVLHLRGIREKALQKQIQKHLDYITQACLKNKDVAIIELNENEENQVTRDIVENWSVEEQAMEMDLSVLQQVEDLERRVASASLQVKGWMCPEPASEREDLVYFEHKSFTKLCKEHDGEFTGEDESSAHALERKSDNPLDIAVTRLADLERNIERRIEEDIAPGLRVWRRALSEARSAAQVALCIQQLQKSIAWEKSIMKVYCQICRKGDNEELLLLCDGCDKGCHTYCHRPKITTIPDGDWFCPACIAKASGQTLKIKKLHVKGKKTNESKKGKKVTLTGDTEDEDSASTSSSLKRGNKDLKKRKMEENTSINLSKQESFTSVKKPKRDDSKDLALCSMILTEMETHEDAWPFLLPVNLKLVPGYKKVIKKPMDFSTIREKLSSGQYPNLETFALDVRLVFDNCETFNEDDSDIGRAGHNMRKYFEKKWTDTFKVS
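Protein-peptide AlphaScreen: BAZ2B 50 nM, b-H3K14Ac 50 nM, 1x PBS pH 7.4 + 0.01% Tween-20. Preincubation 30 min RT; cpd 30 min RT (top 110 uM); beads 20 min RT, light-protected.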
Numbers without * were called inactive; ? = inconclusive; . = no result shown; [ ] = dose if it differs, or a comment. An excerpt weighted towards active compounds, which were near 5.7% of everything screened. Unless noted, calls follow the shape of the dose curve; as a rule, active = well fitted inhibition curve with a large enough effect; inconclusive = small, poorly fitted or top-dose-only effect; inactive = no such curve, though single readings can be large or run the other way.

SMILES	JMJD2A Tudor inh	PI5P4Ka inh	JMJD2E inh	L3MBTL1 block	HP1b chromo inh	BAZ2B block
O=C(CSc1ncnc2nc[nH]c12)c1ccc([N+](=O)[O-])cc1	-32%	0	-22%	2%	15%	79µM*
CCN(CC)CCN1C(=O)c2ccccc2NC1c1ccc(OC)c(COc2ccc(NC(C)=O)cc2)c1 (configuration not stated)	-25%[57.1 µM]	.	.	.	21%[57 µM]	.
O=C(Cn1nc2ccccc2n1)N/N=C/c1cc([N+](=O)[O-])ccc1O	?	?	4%	7.9µM*	-9%	11µM*
O=C(Cn1cnc2ccccc21)N/N=C/c1cccnc1	-13%	0	0%	.	36%	-14%
Cc1ccc(S(=O)(=O)N2CCN(C3CCN(Cc4ccccc4)CC3)CC2)cc1	2%	.	0%	-1%	25%	.
CCC1CCCCN1C(=O)CCCOc1ccccc1 (configuration not stated)	14µM*	?	-2%	.	7%	0%
S=c1[nH]nc(-c2ccccc2)n1Cc1ccccc1	11µM*	0	?	2%	-3%	-3%
O=C(O)c1ccc(N=Nc2c(O)[nH]c3ccc(Br)cc23)cc1	?	-22	.	.	21%	79µM*
COc1ccc(N=C2NC(=O)/C(=C\c3ccco3)S2)cc1	?	-59*	?	.	?	28µM*
COc1ccc(N2CCN(CC(=O)Nc3ccccc3C(=O)NCc3ccccc3)CC2)cc1	56µM*	0	.	?	?	45µM*
COc1ccc(/C=C/C(=O)c2cc(Cl)ccc2O)c(OC)c1	?	35	-2%	?	?	25µM*
O=c1cc(CN2CCc3ccccc32)nc2sccn12	18µM*	-7	?	.	?	-5%
Cc1cc(NC2CCCCC2)nc2ccccc12	5%	3	?	18%	68%	3%
CC(C)(C)C1CCc2c(sc(NC(=O)Cn3nnc(-c4ccccc4Cl)n3)c2C#N)C1 (configuration not stated)	-32%	.	.	.	-24%	-26%
Cc1c(P(=S)(c2ccccc2)c2ccccc2)c2ccccc2n1CCCc1ccccc1	-2%	.	.	.	.	.
CCOC(=O)C1CCCN(C(=O)c2ccc3c(c2)N(Cc2cccc(Cl)c2)C(=O)c2ccccc2S3(=O)=O)C1 (configuration not stated)	-14%	.	.	.	1%	2%
Cc1cc(=O)oc(C)c1C(=O)NCc1ccccn1	2.5µM*	.	-6%	?	19%	16µM*
COc1ccccc1OCC(=O)N/N=C/c1cccc2cccnc12	56µM*	-9	.	.	29%	35µM*
O=C(NCCc1ccc(Cl)cc1)c1ccc(Cn2c(=O)c3cccn3c3cccnc32)cc1	?	.	.	.	1%	?
Cc1coc(C)c1C(=O)CC1(O)C(=O)N(Cc2ccccc2)c2ccccc21 (configuration not stated)	89µM*	-11	0%	.	?	?
O=S(=O)(c1ccc2c(c1)OCCO2)N1CCN(S(=O)(=O)c2ccccc2F)CC1	-18%	.	.	.	.	.
COC(=O)C1=C(C(=O)OC)C(c2ccc(OC)c(OC)c2)c2sc(=O)[nH]c2S1 (configuration not stated)	40µM*	-2	?	.	-9%	-34%
Cc1cnc(NC2=NCCC2)s1	?	-4	2%	-4%	5%	-32%
Cc1sc(N)nc1C12CC3CC(CC(C3)C1)C2	-26%	8	-6%	-21%	?	?
COc1ccc(C(=O)NCC(c2cccs2)S(=O)(=O)c2ccc(F)c(C)c2)cc1 (configuration not stated)	-2%	.	.	.	11%	2%
SMILES	JMJD2A Tudor inh	PI5P4Ka inh	JMJD2E inh	L3MBTL1 block	HP1b chromo inh	BAZ2B block
COc1ccc(-c2cc(C(=O)Nc3sc4c(c3C#N)CCCC4)c3ccccc3n2)cc1	-29%	1	?	-14%	-10%	-11%
O=C(O)C1CCCCC1C(=O)NCCCn1ccnc1 (configuration not stated)	-34%	.	0%	.	8%	79µM*
O=C(/C=C/c1ccc(Br)cc1)NCCCn1ccnc1	-19%	-2	.	-4%	11%	-7%
O=S(=O)(c1ccc2c(c1)OCCO2)N1CCN(S(=O)(=O)c2ccc(Cl)cc2F)CC1	-8%	.	.	.	.	.
Cc1ccc(-c2nc3nc4ccccc4nc3n2Cc2ccco2)cc1	-23%	-12	?	.	10%	5%
COc1ccccc1-c1ccc(/C=C2/C=C(C)OC2=O)o1	?	-22	?	-16%	-13%	?
O=C(O)C1OC(C(=O)O)C(C(=O)O)C1C(=O)O (configuration not stated)	20µM*	-1	.	.	-13%	.
COc1cc(/C=C2\SC(=S)N(CCCCC(=O)O)C2=O)ccc1OS(=O)(=O)c1ccc(C)cc1	50µM*	6	.	-26%	?	35µM*
COc1ccccc1NC(=O)Nc1ccc(N2CCOCC2)cc1	?	-2	-4%	.	-1%	-24%
O=C(c1ccc2c(c1)C(=O)N(Cc1ccco1)C2=O)N1CCOCC1	-3%	.	3%	-3%	30%	-20%
CCOC(=O)C1(C)C=C(Nc2cccc(OC)c2)C(=O)N1c1ccccc1 (configuration not stated)	?	-6	?	-2%	34%	-19%
O=C(NC(=S)Nc1cccc2c(O)cccc12)c1ccccc1[N+](=O)[O-]	-12%	-19	.	.	24%	-25%
O=C(O)CCC(=O)Nc1ccc2c(c1)Cc1cc(NC(=O)CCC(=O)O)ccc1-2	89µM*	-16	.	.	3%	?
CCCOc1cccc(C2C(C(=O)c3ccc(C)o3)=C(O)C(=O)N2c2nc(C)c(C(C)=O)s2)c1 (configuration not stated)	-27%	-20	.	.	8%	56µM*
CCC(=O)Nc1cccc(-c2cn3c(C)csc3n2)c1	-13%	.	.	.	8%	-9%
CC(C)(C)c1ccc(OCC(=O)Nc2ccc3c4c(cccc24)C(=O)NC3=O)cc1	79µM*	-1	?	2%	8%	-5%
CSc1nsc(SCC(=O)Nc2nncs2)n1	-3%	-1	-2%	.	-34%	-26%
CCOC(=O)c1c(C)[nH]c(C)c1S(=O)(=O)N1CCCC(C(=O)N2CCN(c3cccc(Cl)c3)CC2)C1 (configuration not stated)	?	.	.	.	-5%	?
COc1ccccc1NCc1ccc([N+](=O)[O-])s1	?	-13	1%	-8%	?	50µM*
CCCc1cc(=O)[nH]c(SCc2nc(-c3ccc(OC)cc3)no2)n1	-30%	.	.	.	20%[57 µM]	1%
O=C(CN1C(=O)COc2ccc(S(=O)(=O)N3CCOCC3)cc21)N1CCN(c2ccccc2F)CC1	-13%	.	.	.	24%	-7%
CCOc1cc(-c2nnc(SCC(=O)NCc3ccc(C)cc3)nc2-c2ccc(OC)c(OCC)c2)ccc1OC	-28%	.	.	.	15%	56µM*
